Molecules are shown by their SMILES. In all, about 2,400 compounds went through this assay and about 580 (24%) were called active. These entries were drawn from the full list. A number with no mark means an inactive call.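 Rule for the calls: active = activity change at or above the mean plus 3 SD of buffer wells without dofetilide, per plate; inactive = the rest.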

In the test the target is Potassium voltage-gated channel subfamily KQT member 2 (Rattus norvegicus) (UniProt O88943). The experiment in a line: rat KCNQ2 channel activation by compounds alone, confirmation, counter-screen for hERG block protector project, cell-based, CHO, FluxOR thallium flux (AID 1942).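 Note: normalized value minus buffer-control mean plus three SD of buffer wells.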 Particulars: CHO-KCNQ2 cells, FluxOR thallium flux fluorescence; at 10 µM; active compounds read high.
Sequence of Potassium voltage-gated channel subfamily KQT member 2 (Rattus norvegicus) (O88943 whole entry, looked up): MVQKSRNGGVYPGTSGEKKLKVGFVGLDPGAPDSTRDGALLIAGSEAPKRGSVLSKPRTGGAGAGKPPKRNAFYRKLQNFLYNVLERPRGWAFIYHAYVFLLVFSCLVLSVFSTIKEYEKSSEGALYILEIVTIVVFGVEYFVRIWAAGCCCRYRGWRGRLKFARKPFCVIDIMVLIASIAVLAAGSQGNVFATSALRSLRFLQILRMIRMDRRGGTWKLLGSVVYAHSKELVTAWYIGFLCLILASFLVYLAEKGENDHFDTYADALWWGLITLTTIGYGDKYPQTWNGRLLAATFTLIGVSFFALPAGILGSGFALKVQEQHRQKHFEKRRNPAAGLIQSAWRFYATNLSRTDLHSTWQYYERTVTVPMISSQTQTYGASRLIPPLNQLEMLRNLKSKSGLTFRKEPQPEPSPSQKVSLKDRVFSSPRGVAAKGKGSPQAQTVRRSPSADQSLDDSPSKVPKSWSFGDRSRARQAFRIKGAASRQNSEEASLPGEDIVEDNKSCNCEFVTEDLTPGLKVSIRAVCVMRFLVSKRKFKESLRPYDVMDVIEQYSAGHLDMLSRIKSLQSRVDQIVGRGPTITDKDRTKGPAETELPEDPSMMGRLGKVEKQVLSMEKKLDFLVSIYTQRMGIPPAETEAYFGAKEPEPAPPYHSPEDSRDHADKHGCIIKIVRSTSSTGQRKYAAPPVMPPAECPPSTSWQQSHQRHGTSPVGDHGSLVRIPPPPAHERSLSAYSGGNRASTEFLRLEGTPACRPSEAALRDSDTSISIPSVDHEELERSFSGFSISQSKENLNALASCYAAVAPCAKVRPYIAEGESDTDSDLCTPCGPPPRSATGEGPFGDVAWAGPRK
Consider `Cc1ccc(C)c(/C=C/C(=O)c2ccccc(=O)c2O)c1`, for which the activity change, less the hit threshold is 29.3% (active). As to `C/C(=C\C(=O)c1ccccc1)NNC(=O)c1ccc(Cl)cc1`, the activity change, less the hit threshold is -3.2%.

Consider `Oc1ccc(Cl)cc1C1=NNC(c2cccs2)C1` (stereo unspecified), for which the activity change, less the hit threshold is 9.1% (active). Next, `O=C(NCCc1ccc(F)cc1)c1coc(=O)c(Br)c1`: -6%; `CCOC(=O)N1CCN(C(=O)COC(=O)c2cc(Cl)c(O)c(Cl)c2)CC1`: -13.4%. For the compound `O=C(NC(=S)Nc1nc(-c2ccccc2)cs1)c1cccs1`, the activity change, less the hit threshold was -22.7%. Next, `COC(=O)c1ccc(C(=O)NC(=S)Nc2nc3c(s2)CC(C)CC3)cc1` (stereo unspecified): -11.7%; `CCCn1c(SCN2C(=O)c3ccccc3C2=O)nc2cc(Cl)ccc2c1=O`: 21.1% (active).

For the compound `CCOC(=O)NC(=O)/C(C#N)=N\Nc1ccc(Cl)cc1`, the activity change, less the hit threshold was -17.6%. Next, `Cc1nnc2c(SC(C)C)nc3ccccc3n12`: -19.3%; `C/C(=N\Nc1nc(C)c(C)s1)c1ccc([N+](=O)[O-])cc1`: 17% (active). Regarding `Cc1ccc(NN=Nc2nc3c([nH]2)c(=O)n(C)c(=O)n3C)cc1`, the activity change, less the hit threshold is -16.4%. For the compound `CCOC(=O)c1cnn(-c2nc(SC)nc3sc4c(c23)CCCC4)c1N`, the activity change, less the hit threshold is -23.6%. In the case of `O=C(CN1C(=O)c2ccccc2S1(=O)=O)NCCSCc1ccccc1Cl` it was -15.3%.

Regarding `COc1ccc2nc(/N=C/c3c(C)[nH]n(-c4ccc(C)cc4C)c3=O)sc2c1`, the activity change, less the hit threshold is 23% (active). With `CCOc1cc(/C=C2/C(=O)ON=C2C)ccc1O`, the activity change, less the hit threshold was -11.8%. Next, `Cc1ccc(S(=O)(=O)N2CCOCC2)cc1NC(=O)CSc1nc2ccccc2c(=O)n1Cc1ccccc1`: -8.2%. In the case of `COc1cccc(C(=O)NNC(=O)C(=O)Nc2cccc(Cl)c2C)c1` it was 54.1% (active); in that of `COc1ccc(-c2nc(-c3ccccn3)ncc2S(C)(=O)=O)cc1`, -15.6%; in that of `COc1cc(Cl)cc(C(c2c(C(=O)O)[nH]c3ccccc23)c2c(C(=O)O)[nH]c3ccccc23)c1O`, -20.1%.

For the compound `CCn1ccnc1CN1CCCC(CO)(Cc2cccc(OC)c2)C1` (stereo unspecified), the activity change, less the hit threshold was -24.6%.

`O=C(NC1CCCC1)C(c1ccncc1)N(C(=O)Cn1nnc(-c2ccccc2F)n1)c1cccc(F)c1` (stereo unspecified): the activity change, less the hit threshold is -18%. In the case of `Cc1ccc(-c2c(=O)n(O)c3ccccc3[n+]2[O-])cc1` it was 59.1% (active); in that of `O=C(NC(=S)N1CCCc2ccccc21)c1ccccc1`, -7.9%; in that of `O=C(NC(=S)Nc1nc(-c2ccccc2)cs1)c1ccco1`, -0.7%. On to `O=C(CN1CCCCCC1)Nc1ccc(Oc2ccccc2)cc1`, for which the activity change, less the hit threshold is -20.3%.

As to `O=C(Nc1ccc(N2CCOCC2)cc1)c1ccc(S(=O)(=O)N2CCCCC2)cc1`, the activity change, less the hit threshold is -20.8%.

On to `Cc1cc(=O)oc2c3c(cc(OCC(=O)N[C@@H](Cc4ccccc4)C(=O)O)c12)OC(C)(C)CC3`, for which the activity change, less the hit threshold is -6.7%. Next, `CC(C(=O)N1CCN(c2ccc([N+](=O)[O-])cc2)CC1)N1C(=O)C2CC=CCC2C1=O` (stereo unspecified): -20.1%; `S=c1[nH]c2ccccc2n2cccc12`: -14.5%; `Cc1ccc(NC(=O)CN2C(=O)S/C(=C/c3ccc(-c4cc(C(=O)O)ccc4C)o3)C2=O)cc1C`: -24.7%.
